Screening results (PubChem)
GPR151 ag – activators of human GPR151, primary screen, cell-based, PathHunter beta-arrestin, luminescence; G-protein coupled receptor 151 (Homo sapiens), Q8TDV0; activation, % at 11.2 µM; AID 1508602, 2020; PathHunter beta-arrestin GPR151 cells; 1% of 650,000 active; in the data active = activation above about 4.9%
TEAD-YAP block – TEAD-YAP interaction inhibition, primary screen, TEAD-YAP interaction inhibitor project, luminescence, HEK-TIYL cells; TEAD-Gal4/YAP UAS-luciferase luminescence; inhibition, % at 9.12 µM; 1.4% of 640,000 active; in the data active = inhibition above about 32%
FBW7 act – FBW7 E3 ligase activators, primary screen, biochemical, AlphaScreen, human | AID 1259310, 2017 | 0.13% of 650,000 active | AlphaScreen FBW7–phospho-cyclin E peptide binding, activator screen | normalized activity (activation), % at 26.1 µM; in the data active = normalized activity above about 1.9%;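 note: purified mutant Fbw7 with reduced substrate affinity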
MITF inh – MITF inhibitors, primary screen, biochemical, AlphaScreen, human. AID 1259374, 2018. AlphaScreen MITF homodimerization, bead proximity signal. 0.91% of 650,000 active. Microphthalmia-associated transcription factor (Homo sapiens), O75030. inhibition, % at 2.6 µM; in the data active = inhibition above about 50%
GPR151 conf act – GPR151 activators, triplicate retest, confirmation, cell-based, PathHunter beta-arrestin, luminescence; 6,700 tested, under 10 active; GPR151 PathHunter beta-arrestin cells, 90 min; % of EA-reagent control over plate median; activation, % at 11.2 µM; shares compounds with GPR151 ag; AID 1508609, 2020;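 active = mean percent activation across replicates above the confirmation screen cutoff of 4.91%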
GPR119 counter – GPR119 activators in beta-arrestin cells, counter-screen for GPR151 activator project, cell-based, PathHunter beta-arrestin, luminescence, triplicate. shares compounds with GPR151 ag. 90 min; 0 = compound-well median, 100 = enzyme-acceptor control. activation, % at 11.2 µM. 0.3% of 6,700 active;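 active = mean percent activation in the counterscreen above 29.09%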;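 note: counterscreen on off-target GPR119 to flag nonselective hits from the GPR151 activator screen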
Target sequence (Q8TDV5 whole entry, looked up): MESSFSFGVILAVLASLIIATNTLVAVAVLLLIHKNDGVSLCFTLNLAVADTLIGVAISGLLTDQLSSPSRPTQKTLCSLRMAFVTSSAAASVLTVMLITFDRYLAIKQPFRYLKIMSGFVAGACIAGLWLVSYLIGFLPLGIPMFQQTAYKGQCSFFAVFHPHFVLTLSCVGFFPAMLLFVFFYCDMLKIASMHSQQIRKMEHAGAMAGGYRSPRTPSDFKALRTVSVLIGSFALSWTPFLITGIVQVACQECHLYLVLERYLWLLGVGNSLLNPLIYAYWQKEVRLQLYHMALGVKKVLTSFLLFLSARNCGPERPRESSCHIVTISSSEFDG
Of the large screens only hits and unclear results are named; the others gave an inactive call (follow-up assays come after a bar, where shown); ! = not confirmed by another sample. Hits are enriched below; roughly 3.5% of the tested compounds scored in any of these assays.

Cc1cc(Br)ccc1S(=O)(=O)NCc1cccnc1	none
CCCCOC(=S)SCc1ccc(Cl)s1	GPR151 ag 6.4 | GPR151 conf act inactive | GPR119 counter inactive
CC1CCC(=NNC(=O)c2ccc(Cl)cc2)CC1 (centres undefined)	none
COc1ccc(C(=O)Nc2ccc3nn(-c4ccc(OC)cc4)nc3c2)cc1	none
O=C(Nc1ccc(S(=O)(=O)NC2CCCCC2)cc1)Nc1cccc(Cl)c1	GPR151 ag 5.1 | GPR151 conf act inactive | GPR119 counter inactive
O=C(COc1ccc(Br)cc1)Nc1ncc(Cc2ccc(F)cc2)s1	GPR151 ag 6.2 | GPR151 conf act inactive | GPR119 counter inactive
c1ccc(CNc2nc3nonc3nc2N2CCOCC2)cc1	none
COCCN1C=C(C(=O)OC)C(c2cccc(OC)c2OC(C)C)C(C(=O)OC)=C1	GPR151 ag 11 | GPR151 conf act inactive | GPR119 counter inactive
Cc1cc(N2CCOCC2)nc(N2CCN(C(=O)c3cccc(Br)c3)CC2)n1	none
CC(=O)NS(=O)(=O)c1ccc(NC(=O)C2CCCO2)cc1 (centres undefined)	none
CCCC(=O)N1CCN(c2cc(N3CCCCC3)c(F)cc2[N+](=O)[O-])CC1	none
CC(=O)NC(=O)NC(c1ccccc1)c1cccc(Cl)c1 (centres undefined)	GPR151 ag 6.1 | GPR151 conf act inactive | GPR119 counter inactive
CC(C)Cc1ccc(C#N)c(SC2CC(=O)N(c3ccccc3)C2=O)n1 (centres undefined)	GPR151 ag 7.5 | GPR151 conf act inactive | GPR119 counter inactive
CCOC(=O)C1=C(C)N=c2s/c(=C\c3cc(I)c(O)c(OCC)c3)c(=O)n2C1c1ccc(OC)c(OC)c1 (centres undefined)	none
Cc1ccc(/C=C(\C#N)C(=O)Nc2cccc(Cl)c2Cl)o1	none
COc1cc(Nc2nc(NCCO)c3ncn(-c4ccsc4)c3n2)cc(OC)c1OC	GPR151 ag 5.6, TEAD-YAP block 37 | GPR151 conf act inactive | GPR119 counter inactive
CSCCC(NC(C)=O)C(=O)Oc1ccc2c3c(c(=O)oc2c1)CCCC3 (centres undefined)	GPR151 ag 5.4! | GPR151 conf act inactive | GPR119 counter inactive
Nc1nc(NCc2cccc(C(F)(F)F)c2)cc(Nc2ccncc2)n1	GPR151 ag 4.9 | GPR151 conf act inactive | GPR119 counter inactive
CCOC(=O)c1ccccc1NC(=O)CN(c1ccccc1OCC)S(C)(=O)=O	none
COc1ccc(N2CCN(S(=O)(=O)c3ccccc3C(F)(F)F)CC2)cc1	GPR151 ag 5.1 | GPR151 conf act inactive | GPR119 counter inactive
CSCC(=O)N1CCCC(C(=O)Nc2ccc(-c3cccc(F)c3)cc2)C1 (centres undefined)	GPR151 ag 5.6 | GPR151 conf act inactive | GPR119 counter inactive
COc1cccc(CC(=O)Nc2nc3ccccc3[nH]2)c1	GPR151 ag 5.6 | GPR151 conf act inactive | GPR119 counter inactive
CCc1cc2c(=O)c(-c3ccc4c(c3)OCO4)coc2cc1OC(C)=O	none
CCCS(=O)(=O)N1N=C(c2ccc(NS(=O)(=O)CC)cc2)CC1c1ccccc1 (centres undefined)	none
Cn1ncc2c(Nc3ccc(Cl)cc3Cl)ncnc21	none
c1ccc(CC2CCN(Cc3ccccn3)CC2)cc1	none
CCCNc1nc(Nc2ncccn2)nc2c1ncn2-c1ccsc1	none
COc1cc(C)ccc1OCc1cc(C(=O)N2CCSCC2)no1	GPR151 ag 6.0 | GPR151 conf act inactive | GPR119 counter inactive
COCCN1C(=O)C(O)=C(C(=O)c2ccc(C)o2)C1c1ccc(C(C)(C)C)cc1 (centres undefined)	GPR151 ag 7.5 | GPR151 conf act inactive | GPR119 counter inactive
Cn1c(-c2ccccc2)cn2c3ccccc3nc12	none
CCOC(=O)C1CCN(C(=O)Cc2c(C(=O)O)[nH]c3ccc(Cl)cc23)CC1	GPR151 ag 5.3 | GPR151 conf act inactive | GPR119 counter inactive
CCOC(=O)c1ccc(NC(=O)CNC(=O)c2ccccc2)cc1	GPR151 ag 15 | GPR151 conf act inactive | GPR119 counter inactive
CCCC(=O)Nc1ccc(NC(=O)c2ccc(I)cc2)cc1	GPR151 ag 10.0 | GPR151 conf act inactive | GPR119 counter inactive
Cc1cc(=O)[nH]c(-n2[nH]c(C)c(Cc3ccccc3)c2=O)n1	none
O=c1oc2ccc(Cl)cc2cc1-c1nnc(-c2ccccc2Cl)o1	GPR151 ag 5.6 | GPR151 conf act inactive | GPR119 counter inactive
CCCCN(CC)C(=O)CSc1nc2n[nH]c(C)c2c(=N)n1-c1cccc(OC)c1	none
NC(=O)COc1ccc(/C=N/NC(=O)c2ccc(CN3CCOCC3)cc2)cc1	GPR151 ag 5.7 | GPR151 conf act inactive | GPR119 counter inactive
COc1ccc2cc(C(=O)Nc3ccccc3)c(=Nc3ccc(-c4nc5ccc(C)cc5s4)cc3)oc2c1	none
